Residue numbers refer to the chain shown, from its start.
Key:
Test in all cases: yeast three-hybrid, YBZ-1, SC-Leu-His + 0.5 mM 3-AT, 4 days
Settings in all cases: tags: N-Gal4 AD-HA kept; label: inside an RPR1-promoter hybrid RNA with tandem MS2 sites; ssRNA
PUM1 PUF domain R6-CWG = target: T1, PUM1 PUF domain R6-CWG (Homo sapiens, UniProt Q14671 828-1176, N1043C;Y1044W;Q1047G)
T1 sequence: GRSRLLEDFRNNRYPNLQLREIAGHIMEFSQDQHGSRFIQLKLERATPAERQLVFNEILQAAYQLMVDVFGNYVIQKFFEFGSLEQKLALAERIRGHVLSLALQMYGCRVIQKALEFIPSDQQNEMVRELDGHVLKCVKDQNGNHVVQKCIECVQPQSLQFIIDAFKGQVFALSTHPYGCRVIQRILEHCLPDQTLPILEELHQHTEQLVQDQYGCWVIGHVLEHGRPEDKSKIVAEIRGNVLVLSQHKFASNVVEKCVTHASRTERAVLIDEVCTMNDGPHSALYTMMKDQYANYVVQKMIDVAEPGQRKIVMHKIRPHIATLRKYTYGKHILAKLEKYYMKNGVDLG
Outline: (§1)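 The interaction score is the log change in how often each variant appears, from input to selection. Frequencies came from PCR-amplified, Illumina-sequenced repeat regions of Pumilio-1 PUF domain libraries grown in strain YBZ-1 (LexA–MS2 coat fusion, HIS3 reporter) alongside matching RNA elements. Input plates were SC-Leu and selection plates were SC-Leu-His + 0.5 mM 3-AT, each for four days, and the log2 calculation used a pseudocount of 1 where a variant was absent.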

PUM1 PUF domain R1-HGR = PUM1 PUF domain R1-HGR (Homo sapiens, UniProt Q14671 828-1176, S863H;R864G;Q867R)
Outline: as §1

PUM1 PUF domain R1-KDL = PUM1 PUF domain R1-KDL (Homo sapiens, UniProt Q14671 828-1176, S863K;R864D;Q867L)
Outline: as §1

PUM1 PUF domain R3-WCM = PUM1 PUF domain R3-WCM (Homo sapiens, UniProt Q14671 828-1176, C935W;R936C;Q939M)
Outline: as §1

PUM1 PUF domain R3-GYD = PUM1 PUF domain R3-GYD (Homo sapiens, UniProt Q14671 828-1176, C935G;R936Y;Q939D)
Outline: as §1

PUM1 PUF domain R2-KIG = PUM1 PUF domain R2-KIG (Homo sapiens, UniProt Q14671 828-1176, N899K;Y900I;Q903G)
Outline: as §1

PUM1 PUF domain R2-LWR = PUM1 PUF domain R2-LWR (Homo sapiens, UniProt Q14671 828-1176, N899L;Y900W;Q903R)
Outline: as §1

PUM1 PUF domain R1-QGR = PUM1 PUF domain R1-QGR (Homo sapiens, UniProt Q14671 828-1176, S863Q;R864G;Q867R)
Outline: as §1

PUM1 PUF domain R1-GRN = PUM1 PUF domain R1-GRN (Homo sapiens, UniProt Q14671 828-1176, S863G;Q867N)
Outline: as §1

PUM1 PUF domain R8-PFQ = PUM1 PUF domain R8-PFQ (Homo sapiens, UniProt Q14671 828-1176, N1122P;Y1123F)
Outline: as §1

PUM1 PUF domain R8-RRP = PUM1 PUF domain R8-RRP (Homo sapiens, UniProt Q14671 828-1176, N1122R;Y1123R;Q1126P)
Outline: as §1

PUM1 PUF domain R3-RRM = PUM1 PUF domain R3-RRM (Homo sapiens, UniProt Q14671 828-1176, C935R;Q939M)
Outline: as §1

PUM1 PUF domain R1-KMC = PUM1 PUF domain R1-KMC (Homo sapiens, UniProt Q14671 828-1176, S863K;R864M;Q867C)
Outline: as §1

PUM1 PUF domain R4-WAR = PUM1 PUF domain R4-WAR (Homo sapiens, UniProt Q14671 828-1176, N971W;H972A;Q975R)
Outline: as §1

PUM1 PUF domain R6-TFD = target: T2, PUM1 PUF domain R6-TFD (Homo sapiens, UniProt Q14671 828-1176, N1043T;Y1044F;Q1047D)
T2 sequence: T1 sequence with C216T, W217F, G220D
Outline: as §1

PUM1 PUF domain R5-CAR = PUM1 PUF domain R5-CAR (Homo sapiens, UniProt Q14671 828-1176, R1008A;Q1011R)
Outline: as §1

PUM1 PUF domain R5-RKQ = PUM1 PUF domain R5-RKQ (Homo sapiens, UniProt Q14671 828-1176, C1007R;R1008K)
Outline: as §1

PUM1 PUF domain R5-FRV = PUM1 PUF domain R5-FRV (Homo sapiens, UniProt Q14671 828-1176, C1007F;Q1011V)
Outline: as §1

PUM1 PUF domain R5-RNS = PUM1 PUF domain R5-RNS (Homo sapiens, UniProt Q14671 828-1176, C1007R;R1008N;Q1011S)
Outline: as §1

PUM1 PUF domain R5-NGC = PUM1 PUF domain R5-NGC (Homo sapiens, UniProt Q14671 828-1176, C1007N;R1008G;Q1011C)
Outline: as §1

Sequence: GGCUAGAACUAGUGGAUCCCCCGGCGCCCGGCGGCUCGAGCCCGGGUAAGUGAAAAUAGUCUGCAUGCCGCCGGGCGCCAUGCCUGCAGGUCGACUCUAGAAAACAUG
- binding signal (PUM1 PUF domain R6-CWG): 4.54 log2 enrichment (interaction score)

Sequence: GGCUAGAACUAGUGGAUCCCCCGGCGCCCGGCGGCUCGAGCCCGGGUAAGUGUAAAUUGUCUGCAUGCCGCCGGGCGCCAUGCCUGCAGGUCGACUCUAGAAAACAUG
- binding signal (PUM1 PUF domain R1-HGR): 2.93 log2 enrichment (interaction score)
- binding signal (PUM1 PUF domain R1-KDL): 3.53 log2 enrichment (interaction score)

Sequence: GGCUAGAACUAGUGGAUCCCCCGGCGCCCGGCGGCUCGAGCCCGGGUAAGUGUAAGUAGUCUGCAUGCCGCCGGGCGCCAUGCCUGCAGGUCGACUCUAGAAAACAUG
- binding signal (PUM1 PUF domain R3-WCM): 4.19 log2 enrichment (interaction score)
- binding signal (PUM1 PUF domain R3-GYD): 5.08 log2 enrichment (interaction score)

Sequence: GGCUAGAACUAGUGGAUCCCCCGGCGCCCGGCGGCUCGAGCCCGGGUAAGUGUAAAGAGUCUGCAUGCCGCCGGGCGCCAUGCCUGCAGGUCGACUCUAGAAAACAUG
- binding signal (PUM1 PUF domain R2-KIG): 3.17 log2 enrichment (interaction score)
- binding signal (PUM1 PUF domain R2-LWR): 1.92 log2 enrichment (interaction score)

Sequence: GGCUAGAACUAGUGGAUCCCCCGGCGCCCGGCGGCUCGAGCCCGGGUAAGUGUAAAAAGUCUGCAUGCCGCCGGGCGCCAUGCCUGCAGGUCGACUCUAGAAAACAUG
- binding signal (PUM1 PUF domain R2-LWR): 3.68 log2 enrichment (interaction score)

Sequence: GGCUAGAACUAGUGGAUCCCCCGGCGCCCGGCGGCUCGAGCCCGGGUAAGUGUAAAUCGUCUGCAUGCCGCCGGGCGCCAUGCCUGCAGGUCGACUCUAGAAAACAUG
- binding signal (PUM1 PUF domain R1-KDL): 0.72 log2 enrichment (interaction score)
- binding signal (PUM1 PUF domain R1-QGR): 2.69 log2 enrichment (interaction score)
- binding signal (PUM1 PUF domain R1-GRN): 3.33 log2 enrichment (interaction score)

Sequence: GGCUAGAACUAGUGGAUCCCCCGGCGCCCGGCGGCUCGAGCCCGGGUAAGCGUAAAUAGUCUGCAUGCCGCCGGGCGCCAUGCCUGCAGGUCGACUCUAGAAAACAUG
- binding signal (PUM1 PUF domain R8-PFQ): 3.59 log2 enrichment (interaction score)
- binding signal (PUM1 PUF domain R8-RRP): 4.45 log2 enrichment (interaction score)

Sequence: GGCUAGAACUAGUGGAUCCCCCGGCGCCCGGCGGCUCGAGCCCGGGUAAGUGUAAUUAGUCUGCAUGCCGCCGGGCGCCAUGCCUGCAGGUCGACUCUAGAAAACAUG
- binding signal (PUM1 PUF domain R3-RRM): 3.06 log2 enrichment (interaction score)

Sequence: GGCUAGAACUAGUGGAUCCCCCGGCGCCCGGCGGCUCGAGCCCGGGUAAGUGUAAAUGGUCUGCAUGCCGCCGGGCGCCAUGCCUGCAGGUCGACUCUAGAAAACAUG
- binding signal (PUM1 PUF domain R1-KMC): 3.4 log2 enrichment (interaction score)
- binding signal (PUM1 PUF domain R1-GRN): 1.19 log2 enrichment (interaction score)

Sequence: GGCUAGAACUAGUGGAUCCCCCGGCGCCCGGCGGCUCGAGCCCGGGUAAGUGUAAAUAGUCUGCAUGCCGCCGGGCGCCAUGCCUGCAGGUCGACUCUAGAAAACAUG
- binding signal (PUM1 PUF domain R8-PFQ): 2.66 log2 enrichment (interaction score)
- binding signal (PUM1 PUF domain R6-CWG): 3.03 log2 enrichment (interaction score)
- binding signal (PUM1 PUF domain R4-WAR): 1.01 log2 enrichment (interaction score)
- binding signal (PUM1 PUF domain R8-RRP): 2.63 log2 enrichment (interaction score)

Sequence: GGCUAGAACUAGUGGAUCCCCCGGCGCCCGGCGGCUCGAGCCCGGGUAAGUGGAAAUAGUCUGCAUGCCGCCGGGCGCCAUGCCUGCAGGUCGACUCUAGAAAACAUG
- binding signal (PUM1 PUF domain R6-TFD): 4.99 log2 enrichment (interaction score)

Sequence: GGCUAGAACUAGUGGAUCCCCCGGCGCCCGGCGGCUCGAGCCCGGGUAAGUGUCAAUAGUCUGCAUGCCGCCGGGCGCCAUGCCUGCAGGUCGACUCUAGAAAACAUG
- binding signal (PUM1 PUF domain R5-CAR): 4.28 log2 enrichment (interaction score)
- binding signal (PUM1 PUF domain R5-RKQ): 3.43 log2 enrichment (interaction score)
- binding signal (PUM1 PUF domain R5-FRV): 1.98 log2 enrichment (interaction score)
- binding signal (PUM1 PUF domain R5-RNS): 3.43 log2 enrichment (interaction score)

Sequence: GGCUAGAACUAGUGGAUCCCCCGGCGCCCGGCGGCUCGAGCCCGGGUAAGUGUACAUAGUCUGCAUGCCGCCGGGCGCCAUGCCUGCAGGUCGACUCUAGAAAACAUG
- binding signal (PUM1 PUF domain R4-WAR): 3.19 log2 enrichment (interaction score)

Sequence: GGCUAGAACUAGUGGAUCCCCCGGCGCCCGGCGGCUCGAGCCCGGGUAAGUGUGAAUAGUCUGCAUGCCGCCGGGCGCCAUGCCUGCAGGUCGACUCUAGAAAACAUG
- binding signal (PUM1 PUF domain R5-NGC): 3.12 log2 enrichment (interaction score)

Sequence: GGCUAGAACUAGUGGAUCCCCCGGCGCCCGGCGGCUCGAGCCCGGGUAAGUGUUAAUAGUCUGCAUGCCGCCGGGCGCCAUGCCUGCAGGUCGACUCUAGAAAACAUG
- binding signal (PUM1 PUF domain R5-FRV): 2.68 log2 enrichment (interaction score)
- binding signal (PUM1 PUF domain R5-RNS): 4.14 log2 enrichment (interaction score)

— article PMC8384837, “Expanding the binding specificity for RNA recognition by a PUF domain”
